Source: article PMC5540273 (PLoS ONE, 2017)

These molecules were tested on VRK2.
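Also: kd values determined as follow-up on hits from a single-replicate KINOMEscan panel screen.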

Compound | Kd
CC(C)(C)n1cnc2c(N)ncnc21 [SKF-97359] | > 10 µM
COc1ccc(Nc2nccc(N3CCC(NC(=O)Nc4cccc(C(C)=O)c4)C3)n2)cc1 (stereo not drawn) [GSK1379731] | > 10 µM
CN(C(=O)c1ccc(-c2cc(-c3c[nH]nc3-c3ccccn3)ccn2)cc1)C1CCOCC1 [GW810083] | > 10 µM
